Screening data from PubChem BioAssay.
EWS-Fli block: EWS/Fli transcriptional activity inhibition; A673 NR0B1-luciferase reporter, viability-normalised; inhibition, % at 12.6 µM; 0.67% of 350,000 active; AID 651661;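 active means mean inhibition of at least 50% after viability correction, with every replicate also passing that limit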;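 further: firefly luciferase signal divided by Alamar Blue viability fluorescence both relative to DMSO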
CF NFkB inh: inhibitors of cystic fibrosis induced NF-kB. KKLEB NF-kB-GFP reporter, PAF-induced, GFP fluorescence overnight. inhibition, % at 5 µM. 0.86% of 360,000 active;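 active means at least 50% inhibition at 5 µM, scaled per plate between neutral and stimulator controls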;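 further: PAF is a Pseudomonas aeruginosa culture filtrate used as stimulus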
PAX8 inh HTS: inhibitors of PAX8 transcriptional activity in RMG-I cells | RMG-I TPO-luciferase reporter, SteadyGlo, 24 h | inhibition, % at 12.6 µM | 1.2% of 360,000 active;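 active means mean replicate inhibition at least 60% with every replicate also reaching 60%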;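 further: luciferase light reporting Pax8 driven TPO promoter activity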
LGR2 inh: blocks bursicon-induced cAMP signaling via Drosophila LGR2 | HEK293 LGR2, CRE-luciferase, bursicon-stimulated, 4 h | AID 720647 | inhibition, % at 9.99 µM | 0.35% of 380,000 active;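 active means drop in luminescence signal, shown as inhibition above about 50% in the replicate tests, limit read from the data, passing the limit was not always enough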;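 further: agonist challenge used bursicon conditioned medium at about half maximal strength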
Shn3 3UTR inh: Schnurri-3 reporter inhibition in Clone20 osteoblasts. Clone20 osteoblast Shn3 3'UTR firefly luciferase, 24 h. inhibition, % at 12.5 µM. 0.52% of 360,000 active;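 active means mean inhibition of at least 75% with every replicate also reaching 75%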
KKLEB tox: counter-screen for CF NF-kB inhibitors: cytotoxicity. KKLEB CF airway cells viability, ATPlite luminescence, overnight; hits give low values; cells stimulated with P. aeruginosa culture filtrate. activity change (cytotoxicity), % at 5 µM. 0.36% of 360,000 active. AID 602141;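 active means corrected activity change at or below -50% at 5 µM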
Hits are given with their value; 0 = inactive; ? = inconclusive; - = no result shown. Rows were chosen to be rich in hits. Some 2% of all compounds tested hit in one or more screens of this group.

SMILES	EWS-Fli block	CF NFkB inh	PAX8 inh HTS	LGR2 inh	Shn3 3UTR inh	KKLEB tox
O=C(CCN1CCCCC1)NCC[C@H]1CC[C@H](NC(=O)C2CCCCC2)[C@@H](CO)O1	0	-	-	0	-	-
Cn1nnnc1Sc1ncnc2scc(-c3ccccc3Br)c12	0	0	83	0	0	0
C[C@@H]1CCCCO[C@H](CN(C)C(=O)NC2CCCCC2)[C@H](C)CN([C@@H](C)CO)C(=O)c2cc(NS(=O)(=O)c3ccc(Cl)cc3)ccc2O1	0	-	79.6	0	-	-
Cc1ccccc1-c1ccc([C@H]2[C@@H](CO)N3CCCCN(C(=O)Nc4cccc(F)c4)C[C@@H]23)cc1	0	-	0	0	-	-
O=P(CCCCCCCCCP(=O)(c1ccccc1)c1ccccc1)(c1ccccc1)c1ccccc1	-	0	80.3	-	88.4	0
C[C@H]1CCCCO[C@@H](CN(C)Cc2ccncc2)[C@@H](C)CN([C@@H](C)CO)C(=O)c2cc(NC(=O)CCC(F)(F)F)ccc2O1	0	-	0	0	-	-
CC1=C(/C=C/C(C)=C/C=C/C(C)=C/C(=O)O)C(C)(C)CCC1	0	72.9	0	0	0	0
Cc1ccc(C)c(NC(=S)NC(NC(=O)/C=C/c2ccccc2)C(Cl)(Cl)Cl)c1 (stereo unspecified)	-	0	68	-	0	0
COCCNC(=O)C[C@@H]1C=C[C@H](NS(=O)(=O)c2ccc(C)cc2)[C@@H](CO)O1	0	-	0	0	-	-
O=c1[nH]c(=O)n(C2CC(O)C(CO)O2)cc1I (stereo unspecified)	0	0	0	0	0	0
C[C@H]1CN([C@@H](C)CO)S(=O)(=O)c2ccc(C#CC3CC3)cc2O[C@H]1CN(C)C(=O)c1cnccn1	0	-	-	0	-	-
Cc1sc2ncnc(N/N=C/c3ccccc3O)c2c1C	-	0	0	0	86	0
COc1cc(/C=N/NC(N)=S)cc(Br)c1OCc1ccccc1F	-	0	70	0	0	0
O=C1NC(Cc2ccccc2)c2nc3ccccc3c(=O)n2-c2cc3ccccc3cc21 (stereo unspecified)	0	0	0	0	0	0
Cc1ccc(CN2C3=NCCCN3c3ccccc32)cc1	-	0	-	-	0	0
C[C@H]1CCCCO[C@H](CN(C)C(=O)Nc2ccc(C(F)(F)F)cc2)[C@@H](C)CN([C@@H](C)CO)C(=O)c2cc(NC(=O)CCC(F)(F)F)ccc2O1	0	-	87.3	0	-	-
C[C@@H]1CN([C@@H](C)CO)C(=O)c2cc(NC(=O)NC3CCCCC3)ccc2O[C@@H](C)CCCCO[C@H]1CN(C)C(=O)NC1CCCCC1	0	-	0	0	-	-
Cc1cc(C(=O)N/N=C/c2cc(Br)ccc2OC(=O)c2ccccc2Cl)n[nH]1	0	0	0	0	90	0
Cc1ccc(C)c(NC(=O)C(Sc2nc3ccccc3c(=O)n2CC(C)C)c2ccccc2)c1 (stereo unspecified)	0	105.0	0	0	0	-93.3
Cc1cc(-n2c(C)cc(C(=O)CSc3nncn3C(C)C)c2C)no1	0	0	0	0	0	0
C[C@@H]1CN([C@H](C)CO)C(=O)c2cc(NS(=O)(=O)c3cn(C)cn3)ccc2O[C@@H](C)CCCCO[C@@H]1CN(C)Cc1ccc(C(=O)O)cc1	0	-	0	0	-	-
CC(C)NC1(C(N)=O)CCN(Cc2ccccc2)CC1	0	0	0	0	0	0
CCOc1ccc(-c2cc(C(=O)N3CCN(c4ccccn4)CC3)c3ccccc3n2)cc1	0	0	-	0	0	-68
c1ccc(CC2CCN(c3ncnc4sccc34)CC2)cc1	0	0	0	-	90	0
Oc1ccc(C[C@H]2CNC(=S)N2CC2CCCN2C[C@H](Cc2ccccc2)N2C[C@H](Cc3ccc(O)cc3)N(CCc3ccccc3)C2=S)cc1 (stereo partly specified)	0	0	91.2	0	0	0
SMILES	EWS-Fli block	CF NFkB inh	PAX8 inh HTS	LGR2 inh	Shn3 3UTR inh	KKLEB tox
CC1(C)N=C(N)N=C(N)N1c1ccccc1	-	0	-	-	0	0
CS(=O)(=O)Nc1ccc([N+](=O)[O-])cc1Oc1ccccc1	0	68.7	0	0	0	0
COc1cc2cc(C(=O)NCCc3c[nH]c4ccccc34)c(N)nc2cc1OC	0	-	0	0	-	-
C[C@@H]1CCCCO[C@@H](CN(C)C(=O)C2CCCCC2)[C@H](C)CN([C@@H](C)CO)C(=O)c2cc(NC(=O)Nc3ccccc3)ccc2O1	0	-	0	0	-	-
C[C@@H]1CCCCO[C@H](CN(C)Cc2ccc(C(=O)O)cc2)[C@H](C)CN([C@H](C)CO)C(=O)c2cc(NC(=O)c3ccncc3)ccc2O1	0	-	0	0	-	-
COc1cccc(S(=O)(=O)N(C)C[C@H]2OCc3ccccc3-c3c(n(C)c4ccccc34)C(=O)N([C@H](C)CO)C[C@H]2C)c1	0	-	85.8	0	-	-
C[C@@]12C(=O)Nc3ccccc3C(=O)N1[C@H]1c3cc(Br)ccc3OC[C@@H]1[C@@H]2c1ccccc1	55.6	0	0	0	0	0
O=C(Sc1cccc2cccnc12)c1ccc(F)cc1	0	-	106	0	-	-
Cc1cc(NC(=S)NC(=O)c2ccccc2)ccc1-c1cc2ccccc2oc1=O	0	56.1	0	0	0	-60.7
CCOC(=O)c1c(C)[nH]c2cc(Br)c(O)cc12	-	0	0	-	0	0
C[C@H](CO)N1C[C@H](C)[C@H](CN(C)C(=O)Nc2ccccc2)OCCCC[C@H](C)Oc2ccc(NC(=O)C3CCCCC3)cc2C1=O	0	-	0	69	-	-
COc1ccc(-c2cc(C(=O)N3CCN(c4ccccn4)CC3)c3ccccc3n2)cc1	-	0	-	0	0	-61
CC(C)CC#Cc1ccc2c(c1)O[C@H](CN(C)Cc1ccncc1)[C@@H](C)CN([C@@H](C)CO)S2(=O)=O	0	-	73	0	-	-
Cc1ccccc1CN1[C@@H](CC(C)C)COc2cc(Br)ccc2S1(=O)=O	0	-	0	0	-	-
C[C@@H]1CN([C@H](C)CO)C(=O)c2c(c3ccccc3n2C)-c2ccccc2CO[C@H]1CN(C)C(=O)N[C@H](C)c1ccccc1	0	-	0	0	-	-
O=C(Nc1ccc(Cl)cc1)c1nc[nH]c1C(=O)NCCN(CCNC(=O)c1[nH]cnc1C(=O)Nc1ccc(Cl)cc1)CCNC(=O)c1[nH]cnc1C(=O)Nc1ccc(Cl)cc1	-	70.9	-	-	0	-55.6
COc1ccc(S(=O)(=O)N(C)C[C@@H]2OCCCC[C@@H](C)Oc3ccc(NC(=O)Nc4ccc5c(c4)OCO5)cc3C(=O)N([C@@H](C)CO)C[C@H]2C)cc1	0	-	0	0	-	-
O=C(Cc1ccc(Cl)cc1)Nc1ccc(N2CCN(C(=O)c3ccco3)CC2)cc1	-	0	-	-	90	0
CC(=O)Nc1ccc(N2CCOCC2)c(S(=O)(=O)Nc2ccccc2Cl)c1	0	0	0	0	0	0
COc1cc(/C=N/Nc2nc(Nc3ccccc3)nc(-n3nc(C)cc3C)n2)cc(OC)c1OC	0	72	80	0	0	0
C[C@H](CO)N1C[C@H](C)[C@@H](CN(C)S(=O)(=O)c2ccccc2F)OCc2ccccc2-c2c(n(C)c3ccccc23)C1=O	0	-	0	0	-	-
CN1CCN(C(=O)C[C@H]2CC[C@@H]3[C@H](COC[C@@H](O)CN3C(=O)C3CCOCC3)O2)CC1	0	-	0	0	-	-
C[C@@H]1CN([C@@H](C)CO)C(=O)c2cc(NC(=O)Nc3ccc4c(c3)OCO4)ccc2O[C@@H](C)CCCCO[C@H]1CN(C)Cc1ccc(C(F)(F)F)cc1	0	-	61	0	-	-
CCO[C@@H]1OC(C(=O)NCc2nc3ccccc3[nH]2)=C[C@H](C(C)(C)C)[C@H]1CCCO	53	0	64	0	0	0
Cc1ccc(S(=O)(=O)n2cccc2/C=C/[N+](=O)[O-])cc1	0	0	0	0	94	0
C[C@H]1CN([C@@H](C)CO)S(=O)(=O)c2ccc(C#Cc3ccncc3)cc2O[C@H]1CN(C)C(=O)Nc1ccc2c(c1)OCO2	0	-	65	0	-	-
CN(C)S(=O)(=O)c1cccc(NC(=S)N/N=C/c2cc(Br)ccc2O)c1	0	0	?	0	91	0
